This passage reports growth results from PubChem BioAssay (NCI).

Some test systems named below: SK-MEL-2 melanoma; EKVX NSCLC; SN12C renal; UO-31 renal; TK-10 renal; ACHN renal; CAKI-1 renal; A498 renal; CCRF-CEM leukemia; MOLT-4 leukemia; RPMI-8226 leukemia; OVCAR-8 ovarian; OVCAR-5 ovarian; OVCAR-4 ovarian; SK-OV-3 ovarian; IGROV1 ovarian; OVCAR-3 ovarian; HS 578T breast; NCI/ADR-RES ovarian; SR leukemia.
Holding throughout (test): NCI-60 one-dose screen, 48 h (100 = growth as untreated, 0 = no growth, -100 = all killed)
What all share (conditions): 10 µM unless noted

About 83,000 compounds went through this panel and 20% of them were active in at least one assay; those are over-represented in the sample as a whole.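 Activity criterion: percent growth below 10, measured after cells in 96-well plates were exposed to a single compound concentration for 48 hours.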 Unmarked numbers belong to inactive results. Calls of active or inactive are those of the source.

As to `C#CC(F)(F)[C@]1(O)CC[C@H]2[C@@H]3CCC4=CC(=O)CCC4=C3[C@@H](c3ccc(C4CC4)cc3)C[C@@]21C`, the growth in the test on SK-MEL-2 melanoma is 59.5%; with EKVX NSCLC, -67.4% (active); in the test with SN12C renal, 60.3%; in the test on UO-31 renal it was -84.8% (active); in the test with TK-10 renal, 99.8%; in the test with ACHN renal, 40.4%. In addition, the growth in the test with CAKI-1 renal was -73.3% (active); with A498 renal it was -5.83% (active); in the test with CCRF-CEM leukemia, -63% (active); with MOLT-4 leukemia it was -6.54% (active); with RPMI-8226 leukemia, -42.5% (active); in the test on OVCAR-8 ovarian, 24.8%. In addition, the growth in the test with OVCAR-5 ovarian was 9.97% (active); with OVCAR-4 ovarian it was 10.9%; with SK-OV-3 ovarian, -79.4% (active); in the test with IGROV1 ovarian it was -48.5% (active); with OVCAR-3 ovarian, -73.4% (active); in the test on HS 578T breast, 33.4%. In addition, the growth in the test on NCI/ADR-RES ovarian is 11%.
Consider `N#Cc1c(-c2ccc(Cl)cc2)nc(N/N=C/c2cccc(Br)c2)nc1N1CCOCC1`, for which the growth was 94.5% in the test with SK-MEL-2 melanoma; 68.7% with EKVX NSCLC; 91.4% in the test with SN12C renal; 51.2% with UO-31 renal; 102% with TK-10 renal; 71.5% in the test on ACHN renal. Moreover, the growth in the test with CAKI-1 renal was 73%; with A498 renal it was -10.8% (active); in the test on CCRF-CEM leukemia it was 50.3%; with MOLT-4 leukemia, 36.1%; in the test on RPMI-8226 leukemia, 56%; in the test on OVCAR-8 ovarian it was 101%. Besides, the growth was 82% with OVCAR-5 ovarian; 95.6% in the test with OVCAR-4 ovarian; 109% in the test with SK-OV-3 ovarian; 83.6% in the test on IGROV1 ovarian; 94.8% with OVCAR-3 ovarian; 82.1% with HS 578T breast. For the same compound, in the test with NCI/ADR-RES ovarian, the growth is 90.6%.
Turning to `COc1cc(/C=C/C(=O)c2c(C)oc3nc[nH]c(=O)c23)cc(OC)c1OC`, the growth was 82.5% in the test with SK-MEL-2 melanoma; 61.9% with EKVX NSCLC; 79.8% with SN12C renal; 63.2% in the test on UO-31 renal; 151% with TK-10 renal; 74.7% with ACHN renal. Also, the growth in the test on CAKI-1 renal is 72.7%; in the test on A498 renal, 93.4%; in the test on CCRF-CEM leukemia, 34%; in the test on MOLT-4 leukemia it was 68.4%; in the test with RPMI-8226 leukemia it was 61.9%; with OVCAR-8 ovarian it was 79.5%. In addition, the growth with OVCAR-5 ovarian was 96.5%; with OVCAR-4 ovarian, 74.9%; with SK-OV-3 ovarian, 98.7%; in the test with IGROV1 ovarian, 75.4%; in the test with OVCAR-3 ovarian, 77.8%; with HS 578T breast, 84.3%. Moreover, the growth with NCI/ADR-RES ovarian is 82.1%.
With `CN(CCCCCl)P(=O)(OCc1ccc([N+](=O)[O-])o1)C(F)(F)c1ccc(CC(=O)NC[C@@H](O)/C=C\[C@@H](O)[C@H](CO)Cc2ccccc2)cc1` (some centres not stated), the growth with SK-MEL-2 melanoma is 66.5%; in the test on EKVX NSCLC, 99.3%; in the test on SN12C renal, 98.8%; with UO-31 renal, 88.9%; in the test on TK-10 renal, 113%; with ACHN renal it was 94%. Also, the growth with CAKI-1 renal was 104%; in the test on A498 renal, 83.8%; in the test with CCRF-CEM leukemia, 70.7%; with MOLT-4 leukemia, 93.5%; with SR leukemia it was 47.7%; in the test with RPMI-8226 leukemia it was 77.1%. For the same compound, the growth is 95.1% in the test with OVCAR-8 ovarian; 111% with OVCAR-5 ovarian; 95.2% in the test on OVCAR-4 ovarian; 99.4% in the test with IGROV1 ovarian; 107% in the test with OVCAR-3 ovarian; 103% in the test with HS 578T breast. Further, the growth in the test on NCI/ADR-RES ovarian was 101%.
On to `O=S(=O)(Nc1ccc(OC(F)F)cc1)c1ccc(-c2cnc(C3CC3)o2)cc1`, for which the growth was 63.9% in the test with SK-MEL-2 melanoma; 61.7% in the test on EKVX NSCLC; 77.5% with SN12C renal; 60.2% in the test with UO-31 renal; 102% in the test on TK-10 renal; 79.4% in the test with ACHN renal. In addition, the growth is 47.2% in the test on CAKI-1 renal; 16.9% in the test on A498 renal; 66.8% in the test on CCRF-CEM leukemia; 50.1% with MOLT-4 leukemia; 52.8% in the test with RPMI-8226 leukemia; 78.4% in the test on OVCAR-8 ovarian. For the same compound, the growth in the test on OVCAR-5 ovarian is 97.5%; in the test on OVCAR-4 ovarian it was 52.3%; in the test on SK-OV-3 ovarian, 83.4%; with IGROV1 ovarian, 64.8%; with OVCAR-3 ovarian, 71.5%; with HS 578T breast, 75.5%. Further, the growth in the test on NCI/ADR-RES ovarian was 41.5%.
On to `COc1ccc2c(c1)c(-c1nonc1-c1cn(C)c3ccccc13)cn2C`, for which the growth in the test with SK-MEL-2 melanoma is 41.4%; with EKVX NSCLC, 51.7%; with SN12C renal, 47.8%; with UO-31 renal it was 35.1%; in the test with TK-10 renal it was 59.2%; in the test on ACHN renal, 48.6%. In addition, the growth in the test with CAKI-1 renal was 30.1%; in the test with A498 renal it was 3.63% (active); in the test with CCRF-CEM leukemia, 25.7%; with MOLT-4 leukemia, 30.2%; in the test with RPMI-8226 leukemia, 21.2%; with OVCAR-8 ovarian, 35.6%. Besides, the growth was 52% in the test with OVCAR-5 ovarian; 45.5% in the test with OVCAR-4 ovarian; 44.6% in the test with SK-OV-3 ovarian; 42.5% in the test with IGROV1 ovarian; 3.08% (active) in the test on OVCAR-3 ovarian; 16.7% in the test on HS 578T breast. Moreover, the growth in the test with NCI/ADR-RES ovarian was 17.1%.
`COc1ccc(-c2cc(C(=O)N=Nc3c(O)[nH]c4ccc(Br)cc34)no2)cc1`: the growth in the test on SK-MEL-2 melanoma is 97.6%; in the test with EKVX NSCLC it was 94.4%; with SN12C renal, 93.6%; with UO-31 renal it was 77.6%; with TK-10 renal, 124%; with ACHN renal, 98.2%. The growth was 84.1% in the test with CAKI-1 renal; 99.6% with A498 renal; 102% in the test with CCRF-CEM leukemia; 101% in the test on MOLT-4 leukemia; 107% with RPMI-8226 leukemia; 99.8% with OVCAR-8 ovarian. For the same compound, the growth was 99.8% in the test on OVCAR-5 ovarian; 103% with OVCAR-4 ovarian; 95.2% with SK-OV-3 ovarian; 100% in the test on IGROV1 ovarian; 108% in the test with OVCAR-3 ovarian; 95.7% in the test with HS 578T breast. Further, in the test on NCI/ADR-RES ovarian, the growth was 97.4%.
For the compound `Cc1nc2ccccc2n1C(=O)C[C@@H]1NC(=S)NC1=O`, the growth with SK-MEL-2 melanoma was 113%; with EKVX NSCLC it was 93.6%; in the test with SN12C renal, 103%; with UO-31 renal it was 78.3%; in the test on TK-10 renal, 90.9%; with ACHN renal, 96.5%. Further, the growth is 91.5% in the test on CAKI-1 renal; 94.9% with A498 renal; 109% in the test with CCRF-CEM leukemia; 100% in the test on MOLT-4 leukemia; 111% in the test with RPMI-8226 leukemia; 93.6% with OVCAR-8 ovarian. In addition, the growth is 85.6% with OVCAR-5 ovarian; 101% in the test with OVCAR-4 ovarian; 100% with SK-OV-3 ovarian; 94.8% in the test with IGROV1 ovarian; 108% with OVCAR-3 ovarian; 104% in the test on HS 578T breast. Besides, in the test with NCI/ADR-RES ovarian, the growth is 101%.
